Records with an inconclusive call do not appear. Activity calls are given as the source filed them. Calls come from the whole dose curve; as a rule, active = well fitted cell-killing curve with a large enough effect; inconclusive = small, poorly fitted or top-dose-only effect, or effect the other way; inactive = no such curve, though single readings can be large or run the other way.
Potency is the fitted concentration of half-maximal effect.

The nature of this assay: Viability qHTS for spleen associated tyrosine kinase inhibitor (SYKi) drug resistant MV4-11 cells (AID 1963824). Note: nearly all actives have a fitted effect of over 35% in size. The note with it: SYKi-resistant MV4-11 viability, CellTiter-Glo, 72 h; series mostly up to 45 µM; viability, % of control: at the top concentration. The essentials:
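SYK-inhibitor-resistant MV4-11 AML cells were seeded at 500 per well onto compound and cultured 72 hours (37 °C, 5% CO2). CellTiter-Glo was then added, and after 10 min at room temperature, luminescence gave viability.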
(Quantitative high-throughput screening tests each substance at several concentrations.)
As for `CC(C)[C@H]1CCC(CO)=C[C@@H]1/C=C(\CO)C(=O)O`, the “viability, % of control” value was 79% (inactive).
`Cc1ccc(NS(=O)(=O)c2cc3c(cc2F)NC(=O)CC3)cc1Cl`: the Potency was 16.4 µM (active).
Take `N#Cc1ccc2ncnc(NCCc3ccccc3)c2c1`: the Potency was 4.11 µM (active).
In the case of `CC(C)=CCC/C(C)=C/CC/C(C)=C/CC[C@]1(C)CCc2cc(O)cc(C)c2O1`, the “viability, % of control” value is 59.2% [at 17.3 µM] (inactive).
In the case of `Cc1cc(Nc2ncnc3ccc(NC4=NC(C)(C)CO4)cc23)ccc1Oc1ccn2ncnc2c1`, the Potency was 16.4 µM (active).
With `CCCCNc1ccc(-c2ccc(CN3CCOCC3)cn2)c(NC2CCC(O)CC2)c1` (configuration not stated), the Potency was 0.0502 µM (active).
For the compound `C=C1CCC2C(C)(C(=O)O)CCCC2(C)C1CC/C(C)=C\CO` (configuration not stated), the “viability, % of control” value is 71.8% (inactive).
For the compound `C=C[C@H]1[C@H](O[C@@H]2O[C@H](CO)[C@@H](O)[C@H](O)[C@H]2O)OC=C(C(=O)OC)[C@H]1CCO`, the “viability, % of control” value is 99.6% (inactive).
In the case of `CC1CCC2(NC1)OC1CC3C4CC=C5CC(O[C@@H]6O[C@H](CO)[C@@H](O[C@@H]7O[C@@H](C)[C@H](O)[C@@H](O)[C@H]7O)[C@H](O)[C@H]6O[C@@H]6O[C@@H](C)[C@H](O)[C@@H](O)[C@H]6O)CCC5(C)C4CCC3(C)C1C2C` (some centres not stated), the Potency was 5.51 µM (active).
As for `C[C@H]1CC[C@@]2(OC1)O[C@H]1CC3C4CC[C@H]5C[C@@H](O)CC[C@]5(C)C4CC(=O)[C@]3(C)[C@H]1[C@@H]2C` (some centres not stated), the “viability, % of control” value is 65.6% [at 17.3 µM] (inactive).
Take `O=C(C1=CCN2c3c(cccc31)OC[C@H]2CN1CCOCC1)c1cccc2ccccc12`: the Potency was 18.4 µM (active).
For `O=C1/C(=C/c2ccc(O)c(O)c2)Oc2ccccc21`, the Potency is 0.517 µM (active).
For `COc1cc2c(cc1OC)CC(=O)N(CCCNC[C@H]1Cc3cc(OC)c(OC)cc31)CC2`, the Potency is 16.4 µM (active).
As for `COc1ccc(CCC(=O)O)c(O[C@@H]2O[C@H](CO)[C@@H](O)[C@H](O)[C@H]2O)c1`, the “viability, % of control” value is 90.4% (inactive).
In the case of `CN[C@@H]1[C@H](O[C@H]2[C@H](O[C@@H]3[C@@H](O)[C@H](O)[C@@H](N=C(N)N)[C@H](O)[C@H]3N=C(N)N)O[C@@H](C)[C@]2(O)CO)O[C@@H](CO)[C@H](O)[C@H]1O`, the “viability, % of control” value is 93.4% (inactive).
With `COc1ccccc1-c1nc(SCC(=O)Nc2ccc(C)c(C)c2)n[nH]1`, the Potency is 16.4 µM (active).
For `C=CC(C)(C)C1(CC2NC(=O)C3CCCN3C2=O)C(=O)Nc2cc3c(cc21)C=CC(C)(C)O3` (configuration not stated), the Potency is 1.12 µM (active).
For `CC(=O)c1ccc2c(c1)N(CCCN(C)C)c1ccccc1S2`, the Potency was 11.9 µM (active).
Turning to `Nc1ncnc2c1c(I)cn2[C@@H]1C[C@H](N)[C@@H](O)[C@H]1O`, the Potency is 6.51 µM (active).
Consider `CC(=O)NC(CCC(=O)O)C(=O)NCCc1ccc(O)cc1` (configuration not stated), for which the “viability, % of control” value is 85% (inactive).
With `C/C=C(\C)C(=O)OC1C(C)C2(O)C(C=C(CO)CC3(O)C(=O)C(C)=CC32)C2C(C)(C)C12OC(C)=O` (configuration not stated), the Potency was 0.112 µM (active).
As to `CC(=O)O[C@@H]1[C@@H](OC(=O)/C=C/c2ccccc2)[C@H](C)O[C@@H](O[C@H]2[C@@H]3C=CO[C@@H](O[C@@H]4O[C@H](CO)[C@@H](O)[C@H](O)[C@H]4O)[C@@H]3[C@@]3(CO)O[C@@H]23)[C@@H]1OC(C)=O`, the “viability, % of control” value is 96% [at 17.3 µM] (inactive).
Turning to `CC(C)CC(=O)n1cc(C(N)=O)c(=O)cc1C(O)c1ccccc1` (configuration not stated), the “viability, % of control” value is 84.5% (inactive).
Take `Cc1cc(C)c(NC(=O)N(Cc2ccc3c(c2)Cc2ccccc2-3)C2CCCCCC2)c(C)c1`: the Potency is 16.4 µM (active).
With `OC[C@H]1O[C@@H](OC[C@H]2O[C@@H](OCc3ccccc3)[C@H](O)[C@@H](O)[C@@H]2O)[C@H](O)[C@@H](O)[C@@H]1O`, the “viability, % of control” value was 74.6% [at 17.3 µM] (inactive).
As to `CCOC(=O)c1cc2ccc(O)cc2oc1=O`, the Potency was 14.6 µM (active).
As to `CC(=O)c1cc(C(=O)N[C@@H](C)Cn2ccc(-c3ccc(C#N)c(Cl)c3)n2)[nH]n1`, the Potency was 14.6 µM (active).
Consider `C=Cc1ccc(O[C@@H]2O[C@H](CO[C@@H]3O[C@@H](C)[C@H](O)[C@@H](O)[C@H]3O)[C@@H](O)[C@H](O)[C@H]2O)cc1`, for which the “viability, % of control” value is 107% [at 17.3 µM] (inactive).
Regarding `COc1ccc2cc1Oc1ccc(cc1)CC1c3cc(c(OC)cc3CCN1C)Oc1c(OC)c(OC)c(OC)c3c1C(C2)N(C)CC3` (configuration not stated), the Potency is 10 µM (active).
Turning to `CCn1c(=O)n([C@H]2CCCN(c3nccc(-c4cc5ccccc5o4)n3)C2)c2ccccc21`, the Potency is 23.1 µM (active).
As to `COc1cc(/C=C/C(=O)OCC2OC(OC3(CO)OC(CO)C(O)C3O)C(O)C(O)C2O)ccc1O` (configuration not stated), the “viability, % of control” value was 97.3% [at 17.3 µM] (inactive).
Take `N#Cc1ccc(O[C@@H]2c3ccccc3C[C@H]2N2CCC[C@@H](N)C2)c(Cl)c1`: the Potency was 16.4 µM (active).

The values above are taken from PubChem BioAssay (NCATS).
